In PMC4336329 (PLoS ONE, 2015):
Screen size: about 310,000 compounds; about 14,000 (4.5%) showed an effect of 50% or more. The effect is printed as a negative number. Only a selection was taken, and strong results are over-represented in it overall.
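Also: peak tail current of the secondary pulse compared with the same well before compound.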

What follows are compounds tested against human ether-à-go-go-related gene (hERG) potassium channel (human, UniProt Q12809) (assay: primary screen, population patch clamp on CHO cells stably expressing hERG; higher = less effect of the substance).
Sequence of human ether-à-go-go-related gene (hERG) potassium channel (Q12809 whole entry, looked up): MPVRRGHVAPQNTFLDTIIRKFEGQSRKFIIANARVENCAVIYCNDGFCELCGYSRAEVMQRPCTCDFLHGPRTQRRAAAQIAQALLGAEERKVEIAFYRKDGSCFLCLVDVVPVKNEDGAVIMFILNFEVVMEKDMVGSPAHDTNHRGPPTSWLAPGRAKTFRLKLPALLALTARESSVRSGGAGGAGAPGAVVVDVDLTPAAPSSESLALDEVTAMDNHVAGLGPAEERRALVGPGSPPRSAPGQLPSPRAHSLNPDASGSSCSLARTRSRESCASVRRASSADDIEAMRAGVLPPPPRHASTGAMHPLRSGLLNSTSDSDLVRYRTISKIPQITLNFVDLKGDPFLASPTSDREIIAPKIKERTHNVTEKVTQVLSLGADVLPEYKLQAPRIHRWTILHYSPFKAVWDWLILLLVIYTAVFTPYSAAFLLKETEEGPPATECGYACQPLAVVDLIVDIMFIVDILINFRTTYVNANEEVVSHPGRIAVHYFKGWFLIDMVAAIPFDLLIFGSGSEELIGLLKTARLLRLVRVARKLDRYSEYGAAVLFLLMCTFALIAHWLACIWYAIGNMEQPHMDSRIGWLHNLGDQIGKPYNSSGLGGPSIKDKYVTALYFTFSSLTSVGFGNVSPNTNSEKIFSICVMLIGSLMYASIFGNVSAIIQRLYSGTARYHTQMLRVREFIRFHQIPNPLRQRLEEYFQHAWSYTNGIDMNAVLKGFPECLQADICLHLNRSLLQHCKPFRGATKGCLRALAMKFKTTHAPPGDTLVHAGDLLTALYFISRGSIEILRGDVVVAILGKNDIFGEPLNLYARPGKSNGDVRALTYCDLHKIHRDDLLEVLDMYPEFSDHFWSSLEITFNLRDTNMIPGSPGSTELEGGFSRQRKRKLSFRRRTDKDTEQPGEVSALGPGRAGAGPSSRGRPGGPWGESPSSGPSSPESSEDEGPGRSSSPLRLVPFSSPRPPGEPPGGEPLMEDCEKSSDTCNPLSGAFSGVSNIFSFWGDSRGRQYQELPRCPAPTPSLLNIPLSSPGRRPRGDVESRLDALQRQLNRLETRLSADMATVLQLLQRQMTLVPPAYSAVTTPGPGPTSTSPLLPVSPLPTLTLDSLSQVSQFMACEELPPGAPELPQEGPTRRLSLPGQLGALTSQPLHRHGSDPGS
With CCc1ccc(CNCCc2ccc(F)cc2)cc1 the “hERG current change (%, negative = inhibition) at 10uM” value was -72.8%.
For Cc1cc(/C=N/O)c(C)n1-c1ccc(Br)cc1, the “hERG current change (%, negative = inhibition) at 10uM” value was -34.2%.
With O=c1[nH]c(O)c(C=Nc2ccc(F)c(Cl)c2)c(=O)[nH]1 the “hERG current change (%, negative = inhibition) at 10uM” value was 7.3%.
With O=C(NCCN1CCN(c2ccccc2)CC1)Nc1ccccc1Br the “hERG current change (%, negative = inhibition) at 10uM” value was -52.1%.
For CCCN1C(=O)c2ccccc2NC1c1ccc(Br)cc1 (stereo not drawn), the “hERG current change (%, negative = inhibition) at 10uM” value was -18.1%.
For CCCn1c(=O)c2c(nc3n2CCCN3Cc2ccccc2)n(C)c1=O, the “hERG current change (%, negative = inhibition) at 10uM” value was -34.3%.
With CCOC(=O)c1sc(/S(C)=N\S(=O)(=O)c2cccc(Cl)c2)c2c1CCC=C2 (stereo not drawn) the “hERG current change (%, negative = inhibition) at 10uM” value was -51.9%.
With CC(NC(=O)[C@H](C)NC(=O)c1ccco1)c1ccc(S(N)(=O)=O)cc1 (stereo partly drawn) the “hERG current change (%, negative = inhibition) at 10uM” value was 18.9%.
With Cc1nn(C)c(C)c1CNC(=O)Nc1cccc(Cl)c1C the “hERG current change (%, negative = inhibition) at 10uM” value was 1.35%.
In the case of COc1ccc(S(=O)(=O)N2CCOCC2)cc1NC(=O)CSc1ncnc2ccccc12, the “hERG current change (%, negative = inhibition) at 10uM” value is reported as -50.4%.
In the case of CCN(CC)S(=O)(=O)c1ccc(OC)c(NC(=O)C2CC(=O)N(c3ccc(C)cc3)C2)c1 (stereo not drawn), the “hERG current change (%, negative = inhibition) at 10uM” value is reported as -19.6%.
In the case of CC1(C)Cc2c(c(N3CCOCC3)nc3sc(-c4ccc(C(=O)O)o4)c(N)c23)CO1, the “hERG current change (%, negative = inhibition) at 10uM” value is reported as -15.2%.
In the case of CN(CC(=O)N1CCN(c2ccc(F)cc2)CC1)S(=O)(=O)c1ccc2c(c1)c(=O)n(C)c(=O)n2C, the “hERG current change (%, negative = inhibition) at 10uM” value is reported as -0.425%.
In the case of CCNc1nc(NC(C)C)nc(N2CC(=O)N(CC(=O)OCC)C2=N)n1, the “hERG current change (%, negative = inhibition) at 10uM” value is reported as -13.9%.
With O=C(CSc1nc2ccccc2s1)NCC1CCCO1 (stereo not drawn) the “hERG current change (%, negative = inhibition) at 10uM” value was 7.82%.
With CN(CC(=O)NC1CCN(Cc2ccccc2)CC1)S(=O)(=O)c1ccc(Cl)cc1 the “hERG current change (%, negative = inhibition) at 10uM” value was -40.2%.
In the case of COC(=O)CCC(=O)N1CCCC(N2CCN(c3cccc(C(F)(F)F)c3)CC2)C1 (stereo not drawn), the “hERG current change (%, negative = inhibition) at 10uM” value is reported as -35.8%.
In the case of CN(C)CCN(C(=O)c1cc(Cl)sc1Cl)c1nc2ccc(F)cc2s1.Cl, the “hERG current change (%, negative = inhibition) at 10uM” value is reported as -67.3%.
CC(=O)c1ccc(S(=O)c2ccccc2)cc1 (stereo not drawn) was tested, and the “hERG current change (%, negative = inhibition) at 10uM” value was -3.38%.
For Cc1ccc(NC2=C(Cl)C(=O)OC2OC(=O)c2ccco2)cc1 (stereo not drawn), the “hERG current change (%, negative = inhibition) at 10uM” value was -42.2%.
COCCCNC(=O)c1c(N)n(-c2ccc(S(N)(=O)=O)cc2)c2nc3ccccc3nc12 was tested, and the “hERG current change (%, negative = inhibition) at 10uM” value was 0.473%.
With Cc1c(S(=O)(=O)N2CCCC(C)C2)c(=O)n(C)c(=O)n1C (stereo not drawn) the “hERG current change (%, negative = inhibition) at 10uM” value was -2.74%.
In the case of CC(=O)Nc1sc2c(c1CN1CCCC1)CCCC2, the “hERG current change (%, negative = inhibition) at 10uM” value is reported as 7.34%.
In the case of Cc1ccc(CN2C(=O)N/C(=C/c3ccc(-c4ccc(C(=O)O)cc4)o3)C2=O)cc1, the “hERG current change (%, negative = inhibition) at 10uM” value is reported as 0.0417%.
With COc1ccc(OC)c(CNc2ccc([N+](=O)[O-])cc2C)c1 the “hERG current change (%, negative = inhibition) at 10uM” value was 3.55%.
For COc1ccc(C(=O)NCC(=O)OCC(=O)c2cc(OC)c(OC)c(OC)c2)cc1OC, the “hERG current change (%, negative = inhibition) at 10uM” value was 28.5%.
With COc1ccc(Nc2nnc(-c3ccccc3)c3ccccc23)cc1C(=O)N1CCCCC1 the “hERG current change (%, negative = inhibition) at 10uM” value was -73%.
In the case of O=C(CCNC(=O)c1ccc(Br)cc1)NCc1ccccc1F, the “hERG current change (%, negative = inhibition) at 10uM” value is reported as -13%.
Cc1cccn2c(=O)c3cc(C(=O)NCC4CCCO4)c(=N)n(Cc4cccnc4)c3nc12 (stereo not drawn) was tested, and the “hERG current change (%, negative = inhibition) at 10uM” value was -95.1%.
For CCOC(=O)C(NCc1ccc2c(c1)OCO2)(NC(=O)CC)C(F)(F)F (stereo not drawn), the “hERG current change (%, negative = inhibition) at 10uM” value was 14.3%.
With CCn1c(SCC(=O)Nc2cc(NC(C)=O)ccc2OC)nnc1-c1ccccn1 the “hERG current change (%, negative = inhibition) at 10uM” value was 4.03%.
Fc1ccc(CNCCc2ccccc2)cc1.O=C(O)C(=O)O was tested, and the “hERG current change (%, negative = inhibition) at 10uM” value was -18.2%.
CCN1CCN(C(=O)COc2cc(=O)n(CC)c3ccccc23)CC1 was tested, and the “hERG current change (%, negative = inhibition) at 10uM” value was -2.67%.
With O=C(CN1C(=O)c2cccc3cccc(c23)C1=O)N1CCCCCC1 the “hERG current change (%, negative = inhibition) at 10uM” value was 9.58%.
In the case of Cc1ccc(N2C(=N)SCC2=O)cc1Cl, the “hERG current change (%, negative = inhibition) at 10uM” value is reported as -70.6%.
In the case of Cc1ccccc1C(=O)Nc1ccnn1C1CCN(Cc2cccnc2)CC1, the “hERG current change (%, negative = inhibition) at 10uM” value is reported as -77.4%.
In the case of O=C(CSc1nnc(-c2cccs2)n1C1CC1)NCC1CCCO1 (stereo not drawn), the “hERG current change (%, negative = inhibition) at 10uM” value is reported as -0.536%.
With CCCCCC(=O)N/N=C/c1ccc(N(C)C)cc1 the “hERG current change (%, negative = inhibition) at 10uM” value was -19.2%.
For Cc1cc(C)cc(NC(=O)N2CCC(NC(=O)c3ccccc3C)CC2)c1, the “hERG current change (%, negative = inhibition) at 10uM” value was 5.74%.
O=C(Nc1cccc(F)c1)/C(=C\c1cccnc1)NC(=O)c1ccco1 was tested, and the “hERG current change (%, negative = inhibition) at 10uM” value was -22.4%.
Cc1ccc(C)c(OCC(=O)N(Cc2nnc(-c3ccccc3Cl)o2)C2CC2)c1 was tested, and the “hERG current change (%, negative = inhibition) at 10uM” value was -20.9%.
In the case of COc1ccc(N2CCN(C(=O)CSc3nc4c(c(=O)n(C)c(=O)n4C)n3C(C)C)CC2)cc1, the “hERG current change (%, negative = inhibition) at 10uM” value is reported as -50.2%.
O=c1oc(-c2ccc(Br)cc2)nc2ccccc12 was tested, and the “hERG current change (%, negative = inhibition) at 10uM” value was 17.8%.
For COC(=O)c1ccc(C(=O)OC)c(NC(=O)CN(C)Cc2ccc(Cl)c(Cl)c2)c1, the “hERG current change (%, negative = inhibition) at 10uM” value was 5.46%.
With Cc1nn(Cc2c(F)c(F)c(F)c(F)c2F)c(C)c1NC(=O)c1cccc(COc2ccc(Cl)cc2)c1 the “hERG current change (%, negative = inhibition) at 10uM” value was 2.49%.
In the case of CCC(C)NC(=O)CCn1ccc2cc(S(=O)(=O)N3CCCC3)ccc21 (stereo not drawn), the “hERG current change (%, negative = inhibition) at 10uM” value is reported as 12.3%.
In the case of Cc1cccc2[nH]c(CN(C)C(=O)CC3C(=O)NCCN3CC(C)(C)C)nc12 (stereo not drawn), the “hERG current change (%, negative = inhibition) at 10uM” value is reported as 3.23%.
Cc1ccc(NC(=O)N(CCCN2CCOCC2)Cc2cccs2)cc1C was tested, and the “hERG current change (%, negative = inhibition) at 10uM” value was -47.6%.
CCc1nnc(NC(=O)c2cc([N+](=O)[O-])ccc2N2CCOCC2)s1 was tested, and the “hERG current change (%, negative = inhibition) at 10uM” value was -15%.
For Cc1ccc(C)c(OCc2nc3ccc(S(=O)(=O)Nc4c(C)n(C)n(-c5ccccc5)c4=O)cc3[nH]2)c1, the “hERG current change (%, negative = inhibition) at 10uM” value was 7.31%.
For CCN1CCN(C(=O)C2CCCN(c3ncnc4c3nc3n4CCCCC3)C2)CC1 (stereo not drawn), the “hERG current change (%, negative = inhibition) at 10uM” value was 11.6%.
COC(=O)c1c(NC(=O)C2CCCO2)sc2c1CCC2 (stereo not drawn) was tested, and the “hERG current change (%, negative = inhibition) at 10uM” value was -3.4%.
In the case of CCC(=O)N1CCN(c2ccc(NC(=O)c3cccs3)cc2)CC1, the “hERG current change (%, negative = inhibition) at 10uM” value is reported as -0.84%.
In the case of CCCCN(CCCC)CCNC(=O)CN1C(=O)CSc2ccc(S(=O)(=O)N3CCOCC3)cc21, the “hERG current change (%, negative = inhibition) at 10uM” value is reported as -38.8%.
